This note sets out measurements from PubChem BioAssay (NCI).

Test systems include SR leukemia; RPMI-8226 leukemia; OVCAR-8 ovarian; OVCAR-5 ovarian; OVCAR-4 ovarian; SK-OV-3 ovarian; IGROV1 ovarian; HS 578T breast; NCI/ADR-RES ovarian; T-47D breast; BT-549 breast; MDA-MB-435 melanoma; SW-620 colon; MCF7 breast; HCT-116 colon; HCC-2998 colon; KM12 colon.
What all share (assay): NCI-60 one-dose screen, 48 h (100 = growth as untreated, 0 = no growth, -100 = all killed)
What all share (conditions): 10 µM unless noted

The panel holds about 83,000 compounds, 20% with a hit somewhere; the sample as a whole holds those more often.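 Cell lines were cultured in 96-well plates, exposed to a single compound concentration, and assessed for percent growth 48 hours later.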 Unmarked numbers belong to inactive results. Activity calls are given as the source filed them. How the source made its calls: active means growth percent below 10; inactive means the rest.

As to `CC[C@H](CO)Nc1ccc2ncc(C#Cc3cncc(C(=O)Nc4ccc(CN5CCN(C)CC5)c(C(F)(F)F)c4)c3)n2n1`, the growth with SR leukemia was -42.9% (active); in the experiment with RPMI-8226 leukemia, -44.8% (active); with OVCAR-8 ovarian it was -58.1% (active); with OVCAR-5 ovarian it was -38.1% (active); with OVCAR-4 ovarian, -47.7% (active); in the experiment on SK-OV-3 ovarian it was -45.6% (active). Further, the growth was -33.1% (active) in the experiment on IGROV1 ovarian; -43.9% (active) in the experiment with HS 578T breast; 54.3% in the experiment on NCI/ADR-RES ovarian; -69.5% (active) with T-47D breast; -97.4% (active) in the experiment on BT-549 breast; -91.4% (active) in the experiment on MDA-MB-435 melanoma. Also, the growth is -50.8% (active) in the experiment on SW-620 colon; -73.1% (active) in the experiment on MCF7 breast; -94.3% (active) in the experiment with HCT-116 colon; -59.4% (active) in the experiment with HCC-2998 colon; -61.9% (active) with KM12 colon.
With `CN(C)CCN(C)c1ccc2ncc(C#Cc3cncc(C(=O)Nc4ccc(CN5CCN(C)CC5)c(C(F)(F)F)c4)c3)n2n1`, the growth in the experiment with SR leukemia was -17.4% (active); with RPMI-8226 leukemia, -33.9% (active); in the experiment on OVCAR-8 ovarian it was 63.6%; with OVCAR-5 ovarian it was 91.5%; with OVCAR-4 ovarian, -0.365% (active); in the experiment with SK-OV-3 ovarian, 118%. The growth in the experiment on IGROV1 ovarian is 45.5%; with HS 578T breast, 59.9%; with NCI/ADR-RES ovarian, 37.1%; with T-47D breast, 101%; in the experiment with BT-549 breast, 111%; with MDA-MB-435 melanoma, 48.4%. Further, the growth is -44.9% (active) in the experiment on SW-620 colon; -63.7% (active) with MCF7 breast; -85.9% (active) in the experiment with HCT-116 colon; 33.9% in the experiment with HCC-2998 colon; -39.8% (active) with KM12 colon.
For `COc1cc2oc(-c3cccc(N)c3)cc(=O)c2c(OC)c1OC`, the growth in the experiment on SR leukemia is 87.2%; in the experiment with RPMI-8226 leukemia, 97.8%; in the experiment with OVCAR-8 ovarian, 98.7%; in the experiment with OVCAR-5 ovarian, 101%; in the experiment on OVCAR-4 ovarian, 99.7%; in the experiment with SK-OV-3 ovarian, 125%. For the same compound, the growth was 107% with IGROV1 ovarian; 115% in the experiment on HS 578T breast; 106% in the experiment on NCI/ADR-RES ovarian; 97.8% with T-47D breast; 116% in the experiment with BT-549 breast; 103% in the experiment with MDA-MB-435 melanoma. For the same compound, the growth in the experiment on SW-620 colon was 112%; in the experiment on MCF7 breast, 96.3%; in the experiment on HCT-116 colon, 111%; in the experiment with HCC-2998 colon, 110%; with KM12 colon, 103%.
For the compound `COc1ccc(C(=O)CSc2nc3c(c(Nc4ccc(S(N)(=O)=O)cc4)n2)CCCC3)cc1`, the growth in the experiment with SR leukemia was 69.6%; in the experiment with RPMI-8226 leukemia it was 83.6%; in the experiment with OVCAR-8 ovarian, 92.3%; in the experiment on OVCAR-5 ovarian it was 123%; in the experiment with OVCAR-4 ovarian it was 87.8%; in the experiment on SK-OV-3 ovarian it was 120%. Also, the growth in the experiment on IGROV1 ovarian was 112%; in the experiment on HS 578T breast, 110%; in the experiment on NCI/ADR-RES ovarian, 103%; in the experiment with T-47D breast it was 71.3%; in the experiment on BT-549 breast it was 127%; in the experiment on MDA-MB-435 melanoma, 103%. Besides, the growth in the experiment with SW-620 colon is 86.4%; with MCF7 breast, 97.8%; with HCT-116 colon, 93%; with HCC-2998 colon, 97.6%; with KM12 colon it was 73.7%.
As for `O=S(=O)(NCCNc1nccc(-n2cnc3ccccc32)n1)c1ccc(C(F)(F)F)cc1`, the growth with SR leukemia was 35.5%; with RPMI-8226 leukemia, 44.9%; with OVCAR-8 ovarian it was 63.5%; with OVCAR-5 ovarian, 86.2%; in the experiment with OVCAR-4 ovarian it was 28.4%; with SK-OV-3 ovarian, 62.2%. For the same compound, the growth in the experiment on IGROV1 ovarian was 66.4%; in the experiment with HS 578T breast it was 42.9%; with NCI/ADR-RES ovarian it was 55.9%; in the experiment with T-47D breast it was 22.3%; with BT-549 breast it was 53.1%; with MDA-MB-435 melanoma, 64.4%. For the same compound, the growth is 83.5% in the experiment with SW-620 colon; 34.9% in the experiment with MCF7 breast; 40.1% in the experiment on HCT-116 colon; 80.5% in the experiment with HCC-2998 colon; 58.7% in the experiment on KM12 colon.
In the case of `COC(=O)c1[nH]nc2c1C1(C(=O)N(C)c3ccccc31)C(C#N)=C(N)O2` (stereo not drawn), the growth is 113% in the experiment on SR leukemia; 104% with RPMI-8226 leukemia; 102% in the experiment on OVCAR-8 ovarian; 103% with OVCAR-5 ovarian; 97.7% in the experiment on OVCAR-4 ovarian; 98.3% in the experiment with SK-OV-3 ovarian. Moreover, the growth in the experiment on IGROV1 ovarian was 105%; in the experiment on HS 578T breast it was 99.7%; in the experiment with NCI/ADR-RES ovarian, 99.7%; with T-47D breast, 108%; in the experiment on BT-549 breast, 133%; with MDA-MB-435 melanoma, 99.9%. Moreover, the growth was 93% in the experiment with SW-620 colon; 89.6% with MCF7 breast; 101% in the experiment with HCT-116 colon; 104% with HCC-2998 colon; 103% in the experiment on KM12 colon.
For the compound `CNC(=O)c1c(NC(=O)c2cccc(C(F)(F)F)c2F)sc2c1CCC(=O)C2`, the growth was 20% in the experiment with SR leukemia; -0.669% (active) in the experiment on RPMI-8226 leukemia; 16.8% with OVCAR-8 ovarian; 4.83% (active) in the experiment on OVCAR-5 ovarian; 8.78% (active) in the experiment on OVCAR-4 ovarian; 4.35% (active) in the experiment with SK-OV-3 ovarian. Further, the growth in the experiment with IGROV1 ovarian is 10.5%; in the experiment with HS 578T breast, 8.98% (active); in the experiment with NCI/ADR-RES ovarian, 7.77% (active); with T-47D breast it was 13.8%; with BT-549 breast, 21.3%; with MDA-MB-435 melanoma, 11.9%. For the same compound, the growth in the experiment on SW-620 colon was 14.2%; in the experiment with MCF7 breast, 6.33% (active); with HCT-116 colon, 5.58% (active); in the experiment on HCC-2998 colon it was 25.2%; in the experiment on KM12 colon, 3% (active).
For the compound `COc1ccc2[nH]cc(-c3csc4nc(-c5ccccc5)cn34)c2c1`, the growth in the experiment with SR leukemia was 20.1%; in the experiment on RPMI-8226 leukemia it was 5.78% (active); with OVCAR-8 ovarian, 24.1%; in the experiment on OVCAR-5 ovarian, 46.2%; with OVCAR-4 ovarian it was 56.5%; in the experiment on SK-OV-3 ovarian it was 16.1%. Further, the growth in the experiment with IGROV1 ovarian is 41.6%; in the experiment on HS 578T breast it was -3.7% (active); with NCI/ADR-RES ovarian, 5.97% (active); with T-47D breast, 30.7%; in the experiment with BT-549 breast it was 45.8%; in the experiment with MDA-MB-435 melanoma it was -47.7% (active). For the same compound, the growth with SW-620 colon was 25.1%; in the experiment on MCF7 breast, 11.5%; with HCT-116 colon, 4.36% (active); in the experiment on HCC-2998 colon, 6.03% (active); in the experiment with KM12 colon, 11.6%.
With `CCC(CC)N1C(=O)/C(=c2\sc3n(c2=O)NC2C(N=3)N(CC)C(=O)N2CC)c2ccccc21` (stereo not drawn), the growth was 54.5% with SR leukemia; 64.7% with RPMI-8226 leukemia; 81.6% with OVCAR-8 ovarian; 57.3% in the experiment with OVCAR-5 ovarian; 63.6% in the experiment with OVCAR-4 ovarian; 95.7% in the experiment on SK-OV-3 ovarian. Also, the growth in the experiment on IGROV1 ovarian is 44.7%; in the experiment with HS 578T breast, 73.1%; in the experiment with NCI/ADR-RES ovarian it was 26.3%; with T-47D breast, 86.1%; in the experiment on BT-549 breast, 102%; in the experiment with MDA-MB-435 melanoma, 9.51% (active). For the same compound, the growth with SW-620 colon is 48.2%; in the experiment on MCF7 breast, 35.8%; in the experiment on HCT-116 colon it was 27.9%; in the experiment with HCC-2998 colon it was 65.9%; in the experiment on KM12 colon it was 11.2%.
